Bioassay records deposited in PubChem by National Center for Advancing Translational Sciences (NCATS).
Hits are enriched below; roughly 19% of the tested compounds scored in any of these assays.
HepG2 tox – counter-screen for TGF-b inhibitors: cytotoxicity in HepG2 cells; HepG2 CAGA-GFP viability, ATP luminescence, 18 h; 0.76% of 410,000 active; Potency, µM (series often up to 46.1 µM), for the others: at the top dose activity change, negative = cytotoxicity, most hits filed as cytotoxic; also: potency is read from the fitted curve at half-maximal effect
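HepG2 CAGA-GFP cells (1000/well, DMEM with 1% FBS) received compound, then TGF-beta at 500 pg/mL final, and were incubated 18 hours at 37 degrees C. Viability was read by CellTiter-Glo luminescence. Media-only wells were set as complete cell-killing and DMSO as no toxicity.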
TGFb inhibitor – inhibitors of TGF-b signaling | 1.2% of 410,000 active | HepG2 CAGA-GFP TGF-b/SMAD3 reporter, GFP fluorescence, 18 h; TGF-beta stimulated, 500 pg/mL final | Potency, µM (doses to about 46.1 µM), inactives show top-dose activity, negative = inhibition, actives largely listed as inhibitors | AID 588855; also: potency is read from the fitted curve at half-maximal effect; % is scaled to controls: 0 for no effect and ±100 for the full control effect; nearly all actives have a fitted effect of over 65% in size
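First, reporter cells (HEPG2 CAGA-GFP) rested 2 h at 37 degrees C. Next, compounds were pinned in and TGF-beta added to 500 pg/mL final. After 18 h, GFP was imaged per cell and summed per well.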
DT40 TDP1 no CPT – qHTS for Inhibitors of human tyrosyl-DNA phosphodiesterase 1 (TDP1): qHTS in cells in absence of CPT | AID 686978, 2013 | 15% of 420,000 active | DT40 Tdp1-/- hTDP1 cells, no CPT, ATP luminescence, 48 h | Potency, µM (doses to about 46.2 µM), without a hit: at the highest dose activity change, negative = growth inhibition, hits mostly inhibitors; also: potency is read from the fitted curve at half-maximal effect; % is scaled to controls: 0 for no effect and ±100 for the full control effect; nearly all actives have a fitted effect of over 55% in size
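A cellular qHTS used chicken DT40 cells lacking endogenous Tdp1 but carrying stably transfected human TDP1. Compounds were applied without camptothecin, and cell growth kinetics were judged by ATP-dependent luminescence after ≥48 hr.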
IL-1B inflam inh – blocks inflammasome-driven IL-1 beta release; THP-1 LPS/ATP IL-1B secretion, AlphaLISA, 16 h; stronger effect = lower value; activity change, % at 57.5 µM; 4.7% of 360,000 active; in the data active = activity change below about -50%; inconclusive = mostly about -30% to -49%; also: % is scaled to controls: 0 for no effect and ±100 for the full control effect
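Secreted IL-1B measured by AlphaLISA bead assay after 16 h compound exposure of THP-1 cells; compounds (final up to 57.5 uM) added 1 h before LPS (250 ng/mL) and ATP (1.25 mM) stimulation; lower signal means less secretion.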
DT40 TDP1 CPT – growth inhibition of DT40 Tdp1-/-;hTDP1 cells with camptothecin (screen for TDP1 inhibitors). chicken DT40 Tdp1-/-;hTDP1 cells + 20 nM CPT, ATP luminescence, 48 h. Potency, µM (titrated, usually from 46.2 µM), for inactives: top-dose activity change, negative = growth inhibition, actives largely listed as inhibitors. 12% of 420,000 active. AID 686979; also: potency is read from the fitted curve at half-maximal effect; % is scaled to controls: 0 for no effect and ±100 for the full control effect; nearly all actives have a fitted effect of over 55% in size
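Chicken DT40 Tdp1-/- cells complemented with human TDP1, 400 cells/well, exposed to compounds plus 20 nM camptothecin for at least 48 h at 37 C; viability read as ATP content by CellTiter-Glo luminescence.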
TDP1 inh – TDP1 (human) enzyme inhibition; Q9NUW8; recombinant TDP1, AlphaScreen DNA substrate cleavage; Potency, µM (titrated, usually from 130 µM), for inactives: at the top dose activity change, negative = inhibition, hits mostly inhibitors; 0.28% of 350,000 active; also: potency is read from the fitted curve at half-maximal effect; % is scaled to controls: 0 for no effect and ±100 for the full control effect; nearly all actives have a fitted effect of over 40% in size
Target sequence (Q9NUW8 whole entry, looked up): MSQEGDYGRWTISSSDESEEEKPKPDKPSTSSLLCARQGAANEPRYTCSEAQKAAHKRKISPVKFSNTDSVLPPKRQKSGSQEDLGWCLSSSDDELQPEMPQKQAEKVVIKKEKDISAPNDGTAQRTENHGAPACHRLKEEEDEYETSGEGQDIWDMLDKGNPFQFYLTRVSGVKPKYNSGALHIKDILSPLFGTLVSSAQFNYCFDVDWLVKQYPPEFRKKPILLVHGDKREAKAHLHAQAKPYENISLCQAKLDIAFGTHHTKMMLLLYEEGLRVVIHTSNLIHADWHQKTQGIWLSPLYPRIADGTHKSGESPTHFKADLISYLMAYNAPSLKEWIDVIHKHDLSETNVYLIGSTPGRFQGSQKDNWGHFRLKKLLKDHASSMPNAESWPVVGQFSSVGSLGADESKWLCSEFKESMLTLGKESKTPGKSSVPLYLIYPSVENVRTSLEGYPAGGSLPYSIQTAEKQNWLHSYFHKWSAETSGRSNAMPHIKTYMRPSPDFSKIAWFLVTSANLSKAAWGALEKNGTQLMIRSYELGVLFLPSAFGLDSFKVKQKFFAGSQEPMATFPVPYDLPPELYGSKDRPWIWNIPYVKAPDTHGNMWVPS
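E. coli-derived human Tdp1, 1 nM final. Cpd preinc 15 min RT; substrate 15 nM final, 5 min RT; AS bead mix 10 ug/ml final, 10 min RT. Signal loss = tyrosine-FITC cleavage. No-enzyme wells = max signal.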
* = called active by the depositor; [ ] = another dose, or the depositor's remark. Unless noted, calls follow the shape of the dose curve; as a rule, active = well fitted curve in the direction sought with a large enough effect; inconclusive = small, poorly fitted or top-dose-only effect, or another doubt; inactive = no such curve, though single readings can be large; an effect the other way counts as inactive or inconclusive.

How did COc1ccc(NC(=S)NCc2ccc3c(c2)cc(C)n3C)cc1 do in these assays?
HepG2 tox: -29%; TGFb inhibitor: 0%; DT40 TDP1 no CPT: inconclusive; IL-1B inflam inh: -9; DT40 TDP1 CPT: 18µM*; TDP1 inh: 0%

What do the screens show for `COc1ccc2nc(-c3ccccc3)cc(C(=O)N3CCC3)c2c1`?
HepG2 tox: -2%; TGFb inhibitor: 1%; DT40 TDP1 no CPT: 16µM*; IL-1B inflam inh: -18; DT40 TDP1 CPT: 23µM*; TDP1 inh: 1%

How did CC1CCN(CCOCCOc2ccc(Br)cc2Cl)CC1 do in these assays?
HepG2 tox: -19%; TGFb inhibitor: 3%; DT40 TDP1 no CPT: 21µM*; IL-1B inflam inh: inconclusive; DT40 TDP1 CPT: 18µM*; TDP1 inh: -2%

How did CC(C)(C)n1nnnc1C(C1CC1)N1CCN(C/C=C/c2ccccc2)CC1 (centres undefined) do in these assays?
HepG2 tox: 2%; TGFb inhibitor: -11%; DT40 TDP1 no CPT: inconclusive; IL-1B inflam inh: -15; DT40 TDP1 CPT: -24%

What do the screens show for `O=C1C2=C(Nc3ccccc3SC2c2ccc(Cl)c(Cl)c2)c2ccccc21` (centres undefined)?
HepG2 tox: -64%; TGFb inhibitor: 0%; DT40 TDP1 no CPT: 26µM*; DT40 TDP1 CPT: 15µM*; TDP1 inh: 9%

How did CN(C)c1cc[n+](CC(=O)N2c3ccccc3Sc3ccccc32)cc1 do in these assays?
HepG2 tox: -13%; TGFb inhibitor: 0%; DT40 TDP1 no CPT: 2.9µM*; IL-1B inflam inh: inconclusive; DT40 TDP1 CPT: 2.1µM*; TDP1 inh: 1%

How did O=C(COc1ccc2ccccc2c1Br)Nc1ccncc1 do in these assays?
HepG2 tox: -17%; TGFb inhibitor: -27%; DT40 TDP1 no CPT: 7.3µM*; IL-1B inflam inh: -1; DT40 TDP1 CPT: 10µM*; TDP1 inh: -2%

Results for Cc1cccc(C)c1OCC(=O)Nc1ccc(NC(=O)c2ccco2)cc1 ?
HepG2 tox: -8%; TGFb inhibitor: -3%; DT40 TDP1 no CPT: 21µM*; IL-1B inflam inh: -17; DT40 TDP1 CPT: 26µM*; TDP1 inh: 1%

How did Cc1ccc(C)c(CN2CCCN(CC(=O)Nc3ccc(C)c(C)c3)S2(=O)=O)c1 do in these assays?
HepG2 tox: -28%; TGFb inhibitor: inconclusive; DT40 TDP1 no CPT: 16µM*; DT40 TDP1 CPT: inconclusive; TDP1 inh: 0%

How did CC(C)OCCCN(Cc1ccco1)C(=O)c1cc2c(s1)-c1ccccc1OC2 do in these assays?
HepG2 tox: -17%; TGFb inhibitor: -21%; TDP1 inh: -14%

What do the screens show for `O=C(Nc1ccccc1)C1Cc2c(-c3ccc4c(c3)OCO4)ccnc2O1` (centres undefined)?
HepG2 tox: -6%; TGFb inhibitor: 19%; DT40 TDP1 no CPT: inconclusive; IL-1B inflam inh: inconclusive; DT40 TDP1 CPT: inconclusive

How did COc1ccccc1-c1noc(CCCC(=O)NC2CCCCC2)n1 do in these assays?
HepG2 tox: 11%; TGFb inhibitor: 9%; DT40 TDP1 no CPT: -12%; IL-1B inflam inh: 26; DT40 TDP1 CPT: 0%

How did Cc1ccc(S(=O)(=O)NCc2ccccc2)cc1C(=O)N1CC(C)CC(C)C1 (centres undefined) do in these assays?
HepG2 tox: 9%; TGFb inhibitor: inconclusive; DT40 TDP1 no CPT: 18µM*; IL-1B inflam inh: 7; DT40 TDP1 CPT: inconclusive; TDP1 inh: -5%

How did COc1ccc(-n2ccn(CC(=O)Nc3ccccc3OC)c(=O)c2=O)cc1 do in these assays?
HepG2 tox: -4%; TGFb inhibitor: -9%; DT40 TDP1 no CPT: 25%; IL-1B inflam inh: -3; DT40 TDP1 CPT: -3%; TDP1 inh: 1%

What do the screens show for `Cn1c(=O)n(-c2ccc3c(c2)OCO3)c2nc(-c3ccc(Cl)cc3)nc(C(N)=O)c21`?
HepG2 tox: -16%; TGFb inhibitor: inconclusive; DT40 TDP1 no CPT: inconclusive; DT40 TDP1 CPT: 15%; TDP1 inh: -1%

Results for Cc1ccc(S(=O)(=O)N2CCCc3cc(NC(=O)c4ccc(F)c(F)c4)ccc32)cc1 ?
HepG2 tox: -38%; TGFb inhibitor: -1%; DT40 TDP1 no CPT: inconclusive; DT40 TDP1 CPT: inconclusive; TDP1 inh: 1%

Results for CCOc1ccc(-n2nc(CO)c(C(=O)NCC(C)O)n2)cc1 (centres undefined) ?
HepG2 tox: 12%; TGFb inhibitor: 0%; DT40 TDP1 no CPT: 6%; DT40 TDP1 CPT: 12%; TDP1 inh: 2%

What do the screens show for `CC(C)c1ccc(NC(=O)C2CCCN2S(=O)(=O)c2ccc3nc(-c4ccccc4)[nH]c3c2)cc1` (centres undefined)?
HepG2 tox: -24%; TGFb inhibitor: -19%; DT40 TDP1 no CPT: 7.3µM*; DT40 TDP1 CPT: 10µM*; TDP1 inh: -5%

Results for Cc1nc(N=Nc2ccc(C(=O)O)cc2)c(COP(=O)(O)O)c(C=O)c1O ?
TDP1 inh: 14µM*

How did COc1ccc(-c2[nH]ncc2N=Nc2cc(C)cc(C)c2)cc1 do in these assays?
HepG2 tox: -17%; TGFb inhibitor: -29%; DT40 TDP1 no CPT: 10µM*; IL-1B inflam inh: -92*; DT40 TDP1 CPT: 0.21µM*; TDP1 inh: 9%

Results for CCN1C(=O)[C@@H]2[C@H]3C(=CC[C@H]2C1=O)C(=O)[C@H]1OC1[C@H]3O (some centres undefined) ?
TDP1 inh: -6%[21 µM]

Results for CC(C)=CCC/C(C)=C/CO/N=C1/[C@H]2O[C@@H]2[C@@H](O)[C@H]2[C@H]1CCn1c(=O)n(C)c(=O)n12 ?
TDP1 inh: 5%[21 µM]

What do the screens show for `CO/N=C/C(=N\Nc1ccc(OC)cc1)C(=O)c1ccc(F)cc1`?
HepG2 tox: 1%; TGFb inhibitor: 1%; DT40 TDP1 no CPT: inconclusive; IL-1B inflam inh: 30; DT40 TDP1 CPT: inconclusive; TDP1 inh: 9%

How did Cc1occc1-c1nnc(SCC(N)=O)n1Cc1ccccc1 do in these assays?
HepG2 tox: -11%; TGFb inhibitor: -15%; DT40 TDP1 no CPT: 2%; IL-1B inflam inh: -19; DT40 TDP1 CPT: 1%; TDP1 inh: 4%

What do the screens show for `O=C1[C@H]2CCC=C[C@H]2[C@H](c2cccc(Br)c2)N1Cc1ccccc1`?
HepG2 tox: 1%; TGFb inhibitor: inconclusive; DT40 TDP1 no CPT: 13µM*; IL-1B inflam inh: 14; DT40 TDP1 CPT: inconclusive; TDP1 inh: -1%[56.1 µM]
